# Source: PubChem BioAssay (NCATS)
# Inconclusive results are not listed. The source made the active and inactive calls. Calls come from the whole dose curve; as a rule, active = well fitted activation curve with a large enough effect; inconclusive = small, poorly fitted or top-dose-only effect; inactive = flat fitted curve, though single readings scatter.
# Test: Primary redox qHTS assay for identification of artifact compounds. (AID 1845223);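 note: 0% = DMSO and 100% = reference compound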
# Settings: Amplex Red/HRP redox cycling with DTT, fluorescence; series mostly up to 53.8 µM; redox activity (% of DA3003): at the top concentration
# In short: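 Amplex Red (25 uM) and HRP (250 mU/mL) in HBSS, with compounds for 15 min, then 250 uM DTT for 30 min, room temperature, dark. Fluorescence 525/598 nm read; normalized to DMSO and 10 uM DA3003; Hill fit.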
row,Structure (SMILES),redox activity (% of DA3003)
1,OC[C@H]1O[C@@H](OC(CCCCc2ccc(O)cc2)CCc2ccc(O)cc2)[C@H](O[C@@H]2OC[C@](O)(CO)[C@H]2O)[C@@H](O)[C@@H]1O (stereo partly specified),5.11% [at 25.6 µM] (inactive)
2,C[C@@H]1O[C@@H](O[C@H]2[C@H](O[C@H]3[C@H](O[C@H]4CC[C@@]5(CO)C(CC[C@]6(C)C5CC=C5C7CC(C)(C)C[C@@H](O)[C@]7(C)CC[C@]56C)C4(C)C)O[C@H](C(=O)O)[C@@H](O)[C@@H]3O)OC[C@@H](O)[C@@H]2O)[C@H](O)[C@H](O)[C@H]1O (stereo partly specified),0.809% [at 11.5 µM] (inactive)
3,CN1C(=O)c2ccccc2NC(=O)[C@]12O[C@@H]2c1cccc(O)c1,11.1% (inactive)
4,C=CC(C)(CC/C=C(\C)CC/C=C(\C)CC(O)/C=C(\C)C(=O)O)O[C@@H]1O[C@H](CO)[C@@H](O)[C@H](O)[C@H]1O[C@@H]1O[C@H](CO)[C@@H](O)[C@H](O)[C@H]1O (stereo partly specified),5.71% [at 25.6 µM] (inactive)
5,COc1ccccc1[C@@H]1C2=C(CC(C)(C)CC2=O)Nc2n[nH]c(C(F)(F)F)c21,3.09% (inactive)
6,CCOC(=O)c1c(C)nn(-c2cccc([N+](=O)[O-])c2)c1C,-3.72% (inactive)
7,COC(=O)C1=COC(OC2OC(CO)C(O)C(O)C2O)C2C1CC(OC(=O)C(O)CC(=O)O)C2C (stereo unspecified),-1.12% [at 25.6 µM] (inactive)
8,O=C(O)[C@H]1CCCC[C@H]1C(=O)N1CCc2ccccc2[C@H]1CN1C(=O)c2ccccc2C1=O,19.6% (inactive)
9,CC1CC(O)CC(C)(C)C1(O)CCO (stereo unspecified),-18.2% [at 85.7 µM] (inactive)
10,CC(NCc1ccc(OCc2cccc(F)c2)cc1)C(N)=O (stereo unspecified),-1.62% (inactive)
11,CCC(=O)N[C@@H]1Cc2ccccc2[C@H](c2ccccc2)C1,8.67% (inactive)
